Source: the supplement of paper PMC6555819

Tests used:
Test in all cases: PBM binding z-score (relative to random genomic background probes); higher = stronger binding; sequences stand for … in GC…GCGATTGACAGCGTAGAATGAAGG
[1] = system: FXR:RXRa (NR concentration 270 nM, RXRa partner concentration 90 nM)
Outline: (§1)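 For binding z-scores, the reference was random background probes on custom Agilent 4×180K protein-binding microarrays. These arrays were incubated 1 h with ligand-free nuclear receptor dimers in PBS pH 7.4, 2% milk, 0.02% Triton X-100, 1 mM DTT, 0.2 mg/mL BSA and 0.4 mg/ml salmon testes DNA. Fluorescence was scanned after antibody detection of each partner (one per run) and regression-normalized.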

[2] = system: LXRa:RXRa (NR concentration 270 nM, RXRa partner concentration 90 nM)
Outline: as §1

[3] = system: LXRa homodimer (NR concentration 270 nM)
Outline: as §1

[4] = system: LXRb:RXRa (NR concentration 270 nM, RXRa partner concentration 90 nM)
Outline: as §1

[5] = system: LXRb homodimer (NR concentration 270 nM)
Outline: as §1

[6] = system: PPARa:RXRa (NR concentration 270 nM, RXRa partner concentration 90 nM)
Outline: as §1

[7] = system: PPARg:RXRa (NR concentration 180 nM, RXRa partner concentration 90 nM)
Outline: as §1

[8] = system: PPARg:RXRa 270nM:90nM, anti-RXR (NR concentration 270 nM, RXRa partner concentration 90 nM)
Outline: as §1

[9] = system: PPARg:RXRa 30nM:10nM, anti-RXR (NR concentration 30 nM, RXRa partner concentration 10 nM)
Outline: as §1

[10] = system: PPARg:RXRa 90nM:30nM, anti-RXR (NR concentration 90 nM, RXRa partner concentration 30 nM)
Outline: as §1

Sequence | PBM binding z-score [1] | PBM binding z-score [2] | PBM binding z-score [3] | PBM binding z-score [4] | PBM binding z-score [5] | PBM binding z-score [6] | PBM binding z-score [7] | PBM binding z-score [8] | PBM binding z-score [9] | PBM binding z-score [10]
TCTATTAGTTGAAGGGGAACCGACGAGTCCGTTT | 1.21 | 1.19 | 0.437 | 1.19 | 0.829 | 1.23 | 0.0273 | 2.51 | 4.36 | 3.48
ATCGAAAGGTCGAAGGTGAGGATACCCACCCGAA | 4.08 | 3.68 | 0.155 | 2.73 | 0.724 | 4.69 | 4.61 | 5.07 | 2.25 | 4.11
CCGACTCGGGCATAAGGTTACCATAAGCCAGCCC | 0.235 | 2.34 | -0.549 | 0.615 | -1.1 | 1.14 | 0.783 | 1.19 | -0.332 | 0.652
GCTGCTAGGACAACTGATGGTCAGCTAAAGCTCG | -0.547 | -0.859 | -0.672 | -1.14 | -1.05 | -1.94 | -0.0624 | -0.895 | -0.952 | -1.12
ATCTCTAGGTAAGACTTAGTTCAGTGAAGAACGC | 0.399 | 0.643 | 0.399 | 0.303 | 0.796 | 0.394 | 0.205 | 0.542 | 0.399 | 0.438
CGTCAAAGTTCAACGAAGGTAACGTAAAGCACGC | 5.82 | 5.6 | 2.79 | 3.6 | 1.02 | 4.68 | 4.43 | 4.94 | 2.06 | 4.07
ATCGAAAGGTCGTGAGGTGAGTATCCAGAAAGGC | 5.07 | 4.11 | 0.195 | 3.04 | 0.388 | 4.97 | 4.11 | 4.31 | 1.14 | 2.9
CCTAGTTGGTCAAGGTCACACACGCTATAGGTAC | 4.71 | 4.18 | 2.66 | 3.92 | 1.23 | 4.33 | 3.35 | 3.96 | 1.66 | 3.2
ACAGACAGGTGATGAAGGTATCTCAGGCTATCAT | -0.127 | -0.162 | -0.557 | -0.354 | -0.55 | -0.193 | 0.506 | -0.135 | -0.034 | -0.24
CCTACTGGGCCATAAAGGTCATTGATGCCGATAA | 3.55 | 4.42 | 3.57 | 4.21 | 0.574 | 4.79 | 4.32 | 4.68 | 2.1 | 4.45
TCTAGGTGGTCAAAGGTCACACACTCGAAATGCG | 6.45 | 5.79 | 3.73 | 5.64 | 1.02 | 6.57 | 10.3 | 8.72 | 8.95 | 10.2
CTCGATAGGTCGTGCTCAGGTGAGTATACCAAAC | 0.909 | 0.843 | -0.342 | 0.951 | -0.454 | 1.82 | 0.11 | 0.394 | -0.186 | -0.0239
GCGACTTGGGCAAAGCAGGTTACCATAAGGTTGG | -0.371 | -0.57 | -0.467 | -0.537 | -1.29 | 0.243 | 0.451 | -0.351 | -0.654 | -0.41
CCTATTAGTCGACCATAAGGGCAACCGAAGCTCG | 0.245 | 0.0274 | -0.217 | 0.208 | 0.406 | 0.539 | 0.531 | 0.353 | -0.22 | 0.358
AGGACGAGGGCAATGAGTTGATAGCACGGGTGGC | 0.665 | 0.175 | -0.256 | -0.148 | -0.403 | 0.903 | 1.12 | 0.232 | -0.168 | -0.187
TCTCGGAGGACTCGAAGGTCAGAGCTTTCCAGAG | 0.838 | 0.984 | -0.429 | 0.814 | -1.14 | 1.46 | -0.316 | 1.24 | 2 | 1.38
TCATATAGGTAATACAGGTGAAAGTGGGCATCTA | 1.4 | 1.27 | 0.56 | 1.21 | 0.302 | 2.33 | 2.41 | 3.18 | 4.26 | 3.72
TCTATTAGTTGATTAGGGTAACCGAAACAGCGGA | 0.555 | 0.884 | 0.302 | 1.09 | 0.799 | 1.01 | 0.052 | 1.86 | 3.73 | 2.87
CTCGACAGGTCGGTTGAGGTGAGTATACGGATAA | 1.43 | -0.211 | -0.296 | -0.278 | -0.791 | 0.423 | 0.166 | -0.237 | -0.356 | -0.324
CCAGACAGGCGAGAAGGTAACTCAGCCTCGATTA | -0.951 | -0.595 | -0.499 | -0.97 | -1.31 | -0.764 | -0.0182 | -0.949 | -0.723 | -0.947
CCGGACAGGTGAGAAGGTAACTCAGCCTCGATTA | -0.332 | -0.196 | -0.289 | -0.26 | -0.839 | 0.454 | 0.347 | 0.118 | -0.24 | -0.183
TCATATATGTAAAGGTGAAAGTCGAACGATATGA | 0.775 | 1.41 | -0.143 | 1.2 | -0.14 | 2.68 | 2.6 | 3.13 | 3.73 | 3.47
GGAACGAGGGCATTCGAGTTGATAGTATGGCGAT | 1.62 | 1.71 | -0.324 | 0.436 | -0.544 | 1.62 | 1.13 | 1.22 | 0.197 | 0.753
